Results filed as inconclusive are left out. Activity calls are given as the source filed them. How the source made its calls, unless noted: active means hit-call score of the fitted dose curve at least 0.9, where 1 is the maximum; inactive means score below 0.9.

This passage reports outcome and AC50 results from PubChem BioAssay (EPA / NIEHS).

The target of experiment [1] is Paired box protein Pax-6 (Homo sapiens) (UniProt P26367). Nature of the experiment: ATG_Pax6_CIS: Attagene CIS-FACTORIAL HepG2 Assay for human Paired Box 6 (PAX6) (AID 2282956). The note with it: HepG2 CIS-FACTORIAL PAX6 reporter transcription, RNA readout; actives raise or lower the signal. The method in brief:
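HepG2 cells transiently transfected with cis-promoter-driven multiplexed reporter units sensing endogenous transcription factor activity; 24 h chemical exposure. Reporter mRNA quantified by RT-PCR, 6-FAM labelling, HpaI digestion and capillary electrophoresis; bidirectional fit versus DMSO baseline.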

Experiment [2] in a line: ATG_PXRE_CIS: Attagene CIS-FACTORIAL HepG2 Assay for human Pregnane X Receptor Element (PXRE) (AID 2282957). The note with it: HepG2 Attagene CIS-FACTORIAL PXRE reporter, mRNA; actives raise or lower the signal. The method in brief:
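Transfect HepG2 with MRTUs (cis promoter elements); dose chemical, incubate 24 h; isolate RNA, RT with oligo(dT), PCR, 6-FAM label, HpaI cut, CE. Gain/loss fit vs DMSO.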

Experiment [3] can be described thus: ATG_PPRE_CIS: Attagene CIS-FACTORIAL HepG2 Assay for human Peroxisome Proliferator-activated Response Element (PPRE) (AID 2282958). The note with it: HepG2 PPRE cis-element reporter, Attagene transcription factor profiling; actives raise or lower the signal. The method in brief: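 In this cell-based multiplex, a PPRE cis element drives a reporter sequence in transiently transfected HepG2 cells. Following 24 h treatment, labeled cDNA amplicons are sized and quantified by capillary electrophoresis, with DMSO defining baseline.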

A short description of experiment [4]: ATG_RORE_CIS: Attagene CIS-FACTORIAL HepG2 Assay for human RAR-related Orphan Receptor Element (RORE) (AID 2282959). Conditions: HepG2 Attagene cis-factorial RORE reporter, mRNA; actives raise or lower the signal. A digest of the protocol:
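Endogenous factor activity at a cis response element is read as reporter transcript levels in HepG2 cells, 24 h post-dose. Transcripts are quantified by RT-PCR with capillary electrophoresis, and data fitted in both directions against DMSO.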

The nature of experiment [5]: ATG_Sox_CIS: Attagene CIS-FACTORIAL HepG2 Assay for human SRY-box transcription factor (SOX) (AID 2282960). The note with it: HepG2 Attagene cis-factorial SOX reporter, mRNA; actives raise or lower the signal. A digest of the protocol:
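Measures mRNA induction of a SOX1-associated reporter in HepG2 after 24 h dosing. Fluorescently labelled RT-PCR fragments are separated by capillary electrophoresis, and gain or loss relative to DMSO control is fitted.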

Experiment [6] addresses Transcription factor Sp1 (Homo sapiens) (UniProt P08047). Nature of the experiment: ATG_Sp1_CIS: Attagene CIS-FACTORIAL HepG2 Assay for human Specificity Protein 1 (Sp1) (AID 2282961). Conditions: HepG2 Sp1 cis-reporter transcription, actives raise or lower the signal. A digest of the protocol:
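Cells: HepG2, transiently transfected with cis-regulated multiplexed reporters. Exposure: 24 h. Detection: reporter transcripts amplified, fluorescently labeled, restriction-digested and sized by capillary electrophoresis. Analysis: bidirectional fit relative to DMSO.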

A short description of experiment [7]: ATG_SREBP_CIS: Attagene CIS-FACTORIAL HepG2 Assay for human Sterol Regulatory Element Binding (SREBP) (AID 2282962). The note with it: HepG2 Attagene cis-factorial SREBP reporter, mRNA; actives raise or lower the signal. The method in brief:
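HepG2 cells transiently transfected with multiplexed cis-promoter reporter units sensing endogenous transcription factors; reporter mRNA measured 24 h after dosing by RT-PCR, 6-FAM labeling, HpaI digestion and capillary electrophoresis. Bidirectional fit versus DMSO.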

Experiment [8] deals with Signal transducer and activator of transcription 3 (Homo sapiens) (UniProt P40763). Kind of experiment: ATG_STAT3_CIS: Attagene CIS-FACTORIAL HepG2 Assay for human Signal Transducer and Activator of Transcription 3 (STAT3) (AID 2282963). The note with it: HepG2, Attagene cis-factorial STAT3 reporter transcription; actives raise or lower the signal. A digest of the protocol:
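After a 24 h compound incubation, total RNA from MRTU-transfected HepG2 cells was converted to cDNA and reporter sequences PCR-amplified, labelled and profiled by capillary electrophoresis. Gain and loss of signal were referenced to DMSO.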

Experiment [9] in a line: ATG_TA_CIS: Attagene CIS-FACTORIAL HepG2 Assay for human TA Basal Promoter (AID 2282964). The note with it: HepG2 Attagene CIS-factorial TA basal promoter reporter; actives raise or lower the signal. A digest of the protocol:
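Steps: transfect HepG2 with MRTUs; dose 24 h; isolate RNA, DNase-treat, reverse-transcribe; PCR and FAM-label reporter cDNA; digest with HpaI 2h at 37 C; run capillary electrophoresis. Activity fitted both directions against DMSO.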

The nature of experiment [10]: ATG_TCF_b_cat_CIS: Attagene CIS-FACTORIAL HepG2 Assay for human T-Cell-Factor with beta-catenin (TCF/b-cat) (AID 2282965). The note with it: HepG2 TCF/beta-catenin cis-reporter transcription, actives raise or lower the signal. A digest of the protocol: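 Measured: reporter mRNA in HepG2 transiently transfected with cis-promoter reporter units, 24 h after chemical addition. Fitting was bidirectional, DMSO as negative control.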

The nature of experiment [11]: ATG_TAL_CIS: Attagene CIS-FACTORIAL HepG2 Assay for human TAL Basal Promoter (AID 2282966).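 Further: background control endpoint measuring basal TAL promoter reporter mRNA not a specific factor.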 Conditions: HepG2 Attagene cis-factorial TAL promoter reporter; actives raise or lower the signal. The method in brief:
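Fluorescence of labelled reporter cDNA fragments, resolved by capillary electrophoresis, gave the readout. Human HepG2 liver cells carried transiently transfected cis-element reporter units and were treated for 24 hours; activity was fitted bidirectionally against DMSO.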

A short description of experiment [12]: ATG_TGFb_CIS: Attagene CIS-FACTORIAL HepG2 Assay for human Transforming Growth Factor (TGF) (AID 2282967). The note with it: HepG2 Attagene CIS TGFb reporter, mRNA transcription; actives raise or lower the signal. The method in brief:
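Cells were dosed for 24 hours, after which total RNA was reverse-transcribed and reporter sequences amplified, labeled and sized by capillary electrophoresis. Activity was fitted in both directions against DMSO.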

A short description of experiment [13]: ATG_VDRE_CIS: Attagene CIS-FACTORIAL HepG2 Assay for human Vitamin D Receptor Element (VDRE) (AID 2282968). The note with it: HepG2 VDRE cis-reporter transcription, actives raise or lower the signal. A digest of the protocol: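 In transiently transfected HepG2 liver cells, gain or loss of reporter mRNA after 24 h exposure is scored relative to DMSO, using fluorescence detection by capillary electrophoresis of RT-PCR products.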

Experiment [14] deals with Nuclear receptor subfamily 1 group I member 3 (Homo sapiens) (UniProt Q14994). Kind of experiment: ATG_CAR_TRANS: Attagene TRANS-FACTORIAL HepG2 Assay for human Constitutive Androstane Receptor (CAR) (AID 2282969; active means hit-call score of the fitted dose curve at least 0.9, where 1 is the maximum;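 further: activators raise reporter mRNA above DMSO so AC50 marks induction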). The note with it: HepG2 Attagene TRANS-FACTORIAL CAR reporter. A digest of the protocol:
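Readout is reporter mRNA induction, quantified by fluorescent primer extension and capillary electrophoresis after RT-PCR. Cells were HepG2 transiently carrying chimeric NR-Gal4 constructs with GAL4-UAS reporters, treated for 24 h; activity scored upward from DMSO.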

In experiment [15] the target is X-box-binding protein 1 (Homo sapiens) (UniProt P17861). Kind of experiment: ATG_Xbp1_CIS: Attagene CIS-FACTORIAL HepG2 Assay for human X-box Binding Protein 1 (XBP1) (AID 2282972). Conditions: HepG2 XBP1 cis-element reporter, Attagene multiplex; actives raise or lower the signal. A digest of the protocol: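 HepG2 cells transiently transfected with multiple cis-element reporter units report endogenous TF activity; 24 h exposure, then reporter mRNA measured by RT-PCR, 6-FAM labelling, HpaI digestion and capillary electrophoresis. Bidirectional fitting versus DMSO.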

Experiment [16] can be described thus: ATG_GAL4_TRANS: Attagene TRANS-FACTORIAL HepG2 Assay for GAL4 (Internal Marker) (AID 2282976; active means hit-call score of the fitted dose curve at least 0.9, where 1 is the maximum). The note with it: HepG2 Attagene TRANS GAL4 internal marker reporter. The method in brief:
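First, HepG2 cells were transfected with reporter units under GAL4-UAS control. Next, they were treated with chemical for 24 h. Finally, RNA was reverse-transcribed, PCR-amplified, FAM-labelled and resolved by capillary electrophoresis, with induction scored against DMSO.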

Experiment [17] has as its target Glucocorticoid receptor (Homo sapiens) (UniProt P04150). Kind of experiment: ATG_GR_TRANS: Attagene TRANS-FACTORIAL HepG2 Assay for human Glucocorticoid Receptor (GR) (AID 2282978; active means hit-call score of the fitted dose curve at least 0.9, where 1 is the maximum;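 further: activators score as hits since higher reporter transcript over DMSO is fitted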). The note with it: HepG2 Attagene TRANS GR reporter, mRNA transcription. The method in brief: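 Reporter transcript levels, detected by fluorescence after RT-PCR and capillary electrophoresis, served as the endpoint. HepG2 cells bearing transfected GAL4-UAS reporters responsive to NR-GAL4 chimeras were incubated with compound 24 h; DMSO defined baseline.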

The nature of experiment [18]: ATG_M_19_TRANS: Attagene TRANS-FACTORIAL HepG2 Assay for M19 Transcription Factor (Internal Marker) (AID 2282974; active means hit-call score of the fitted dose curve at least 0.9, where 1 is the maximum). Conditions: HepG2 Attagene TRANS-FACTORIAL M19 internal marker reporter. The method in brief:
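Reporter mRNA induction was measured in transfected HepG2 cells 24 h after dosing. Endpoint fitted upward relative to DMSO and serves as a background control within the multiplexed TRANS panel.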

Experiment [19] deals with Steroid hormone receptor ERR1 (Homo sapiens) (UniProt P11474). Kind of experiment: ATG_ERRa_TRANS: Attagene TRANS-FACTORIAL HepG2 Assay for human Estrogen-Related Receptor alpha (ERRa) (AID 2282971; active means hit-call score of the fitted dose curve at least 0.9, where 1 is the maximum). The note with it: HepG2 Attagene TRANS reporter, ERRa transactivation. The method in brief: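 Reporter transcript induction was quantified by RT-PCR and capillary electrophoresis of FAM-labelled, HpaI-cut products after 24 h treatment of HepG2 cells carrying transiently transfected GAL4-UAS reporter units and an exogenous ERRa-Gal4 fusion; activity scored as increase over DMSO.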
Sequence of Steroid hormone receptor ERR1 (Homo sapiens) (P11474 whole entry, looked up, the tested form may be a part): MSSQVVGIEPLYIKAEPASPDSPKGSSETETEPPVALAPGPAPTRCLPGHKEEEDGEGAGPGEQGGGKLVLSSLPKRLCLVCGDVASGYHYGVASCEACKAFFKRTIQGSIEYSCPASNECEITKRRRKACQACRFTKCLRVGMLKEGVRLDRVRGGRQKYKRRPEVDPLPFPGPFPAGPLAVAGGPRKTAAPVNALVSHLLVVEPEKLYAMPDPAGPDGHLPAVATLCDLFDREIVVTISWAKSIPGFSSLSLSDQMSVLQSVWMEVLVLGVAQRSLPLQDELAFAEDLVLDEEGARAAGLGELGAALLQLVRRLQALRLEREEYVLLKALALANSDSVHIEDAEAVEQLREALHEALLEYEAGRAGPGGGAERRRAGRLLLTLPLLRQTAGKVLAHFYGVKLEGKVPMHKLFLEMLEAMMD

Sequence of X-box-binding protein 1 (Homo sapiens) (P17861 whole entry, looked up): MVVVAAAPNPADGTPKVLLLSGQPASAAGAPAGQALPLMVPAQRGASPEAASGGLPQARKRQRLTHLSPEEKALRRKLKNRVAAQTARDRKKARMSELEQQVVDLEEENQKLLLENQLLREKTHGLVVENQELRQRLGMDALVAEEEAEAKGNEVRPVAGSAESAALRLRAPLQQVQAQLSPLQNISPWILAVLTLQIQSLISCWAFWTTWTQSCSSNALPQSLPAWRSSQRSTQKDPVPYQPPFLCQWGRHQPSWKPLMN
Sequence of Paired box protein Pax-6 (Homo sapiens) (P26367 whole entry, looked up): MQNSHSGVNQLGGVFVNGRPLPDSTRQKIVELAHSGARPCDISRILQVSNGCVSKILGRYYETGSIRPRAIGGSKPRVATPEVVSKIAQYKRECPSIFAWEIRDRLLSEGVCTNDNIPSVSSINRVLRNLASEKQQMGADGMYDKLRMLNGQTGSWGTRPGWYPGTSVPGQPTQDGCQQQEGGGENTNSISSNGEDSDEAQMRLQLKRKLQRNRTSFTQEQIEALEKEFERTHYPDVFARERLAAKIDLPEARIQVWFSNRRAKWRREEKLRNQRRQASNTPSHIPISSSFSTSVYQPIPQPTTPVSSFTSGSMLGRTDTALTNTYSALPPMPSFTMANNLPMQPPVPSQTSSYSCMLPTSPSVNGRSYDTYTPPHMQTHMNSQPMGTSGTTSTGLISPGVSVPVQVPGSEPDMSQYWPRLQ
Sequence of Glucocorticoid receptor (Homo sapiens) (P04150 whole entry, looked up, the tested form may be a part): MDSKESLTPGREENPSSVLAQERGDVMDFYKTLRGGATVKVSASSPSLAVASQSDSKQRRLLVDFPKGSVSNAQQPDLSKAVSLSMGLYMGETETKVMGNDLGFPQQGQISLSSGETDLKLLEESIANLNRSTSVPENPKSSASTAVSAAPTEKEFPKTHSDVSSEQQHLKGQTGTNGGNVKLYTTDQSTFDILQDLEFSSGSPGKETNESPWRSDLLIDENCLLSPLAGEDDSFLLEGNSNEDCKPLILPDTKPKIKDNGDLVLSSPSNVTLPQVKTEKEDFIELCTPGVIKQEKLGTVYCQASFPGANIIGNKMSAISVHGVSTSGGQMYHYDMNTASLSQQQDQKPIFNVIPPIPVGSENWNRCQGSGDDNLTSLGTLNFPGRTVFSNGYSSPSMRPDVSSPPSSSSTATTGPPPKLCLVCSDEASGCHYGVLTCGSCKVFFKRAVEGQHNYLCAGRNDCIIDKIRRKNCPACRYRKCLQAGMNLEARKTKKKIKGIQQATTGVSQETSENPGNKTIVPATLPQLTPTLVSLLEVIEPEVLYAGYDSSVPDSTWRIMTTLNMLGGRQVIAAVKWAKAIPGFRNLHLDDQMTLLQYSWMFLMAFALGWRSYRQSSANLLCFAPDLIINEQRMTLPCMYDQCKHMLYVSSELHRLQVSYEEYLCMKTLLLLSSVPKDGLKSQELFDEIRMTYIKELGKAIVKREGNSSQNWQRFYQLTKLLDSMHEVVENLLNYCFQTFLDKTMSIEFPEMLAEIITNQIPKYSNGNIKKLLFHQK
Sequence of Signal transducer and activator of transcription 3 (Homo sapiens) (P40763 whole entry, looked up): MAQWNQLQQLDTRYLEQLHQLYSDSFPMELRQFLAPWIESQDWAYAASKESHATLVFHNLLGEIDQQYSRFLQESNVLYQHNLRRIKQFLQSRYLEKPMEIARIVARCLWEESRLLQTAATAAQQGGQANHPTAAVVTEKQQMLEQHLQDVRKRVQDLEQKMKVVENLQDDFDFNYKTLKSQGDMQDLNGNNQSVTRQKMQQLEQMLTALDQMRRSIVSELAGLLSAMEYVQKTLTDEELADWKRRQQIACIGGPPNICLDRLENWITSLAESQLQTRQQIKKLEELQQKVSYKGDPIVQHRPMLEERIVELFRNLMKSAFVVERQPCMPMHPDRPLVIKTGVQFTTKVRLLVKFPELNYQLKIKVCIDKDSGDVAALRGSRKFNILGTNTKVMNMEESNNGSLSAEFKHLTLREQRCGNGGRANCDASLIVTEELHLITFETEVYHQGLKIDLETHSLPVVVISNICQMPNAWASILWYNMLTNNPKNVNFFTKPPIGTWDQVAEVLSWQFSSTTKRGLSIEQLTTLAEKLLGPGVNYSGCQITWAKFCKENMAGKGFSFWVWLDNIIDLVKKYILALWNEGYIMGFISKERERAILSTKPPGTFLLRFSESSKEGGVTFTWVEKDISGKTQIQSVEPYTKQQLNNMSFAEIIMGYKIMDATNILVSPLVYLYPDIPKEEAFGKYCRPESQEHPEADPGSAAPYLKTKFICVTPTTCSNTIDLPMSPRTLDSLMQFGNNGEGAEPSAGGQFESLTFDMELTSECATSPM
Sequence of Transcription factor Sp1 (Homo sapiens) (P08047 whole entry, looked up): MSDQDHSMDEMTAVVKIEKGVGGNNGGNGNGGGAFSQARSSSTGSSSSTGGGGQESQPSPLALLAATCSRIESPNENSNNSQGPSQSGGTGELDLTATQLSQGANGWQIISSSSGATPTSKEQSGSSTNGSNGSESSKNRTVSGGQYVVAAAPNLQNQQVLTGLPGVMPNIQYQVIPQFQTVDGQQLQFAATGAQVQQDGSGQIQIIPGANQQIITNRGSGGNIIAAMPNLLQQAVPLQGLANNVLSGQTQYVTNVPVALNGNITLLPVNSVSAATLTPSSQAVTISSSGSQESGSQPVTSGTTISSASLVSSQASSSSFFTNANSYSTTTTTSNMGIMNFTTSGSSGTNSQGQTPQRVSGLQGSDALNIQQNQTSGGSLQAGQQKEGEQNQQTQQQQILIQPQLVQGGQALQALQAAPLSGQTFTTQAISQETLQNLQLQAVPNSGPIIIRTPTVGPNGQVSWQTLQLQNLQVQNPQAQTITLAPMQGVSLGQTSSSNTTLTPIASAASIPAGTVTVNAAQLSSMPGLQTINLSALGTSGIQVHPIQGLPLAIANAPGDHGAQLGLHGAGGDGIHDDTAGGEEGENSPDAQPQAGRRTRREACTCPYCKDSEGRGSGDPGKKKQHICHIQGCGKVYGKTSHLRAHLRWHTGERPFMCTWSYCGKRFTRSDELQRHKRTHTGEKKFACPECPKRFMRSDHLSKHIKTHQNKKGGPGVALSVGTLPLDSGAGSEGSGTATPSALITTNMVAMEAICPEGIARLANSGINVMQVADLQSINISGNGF
Sequence of Nuclear receptor subfamily 1 group I member 3 (Homo sapiens) (Q14994 whole entry, looked up, the tested form may be a part): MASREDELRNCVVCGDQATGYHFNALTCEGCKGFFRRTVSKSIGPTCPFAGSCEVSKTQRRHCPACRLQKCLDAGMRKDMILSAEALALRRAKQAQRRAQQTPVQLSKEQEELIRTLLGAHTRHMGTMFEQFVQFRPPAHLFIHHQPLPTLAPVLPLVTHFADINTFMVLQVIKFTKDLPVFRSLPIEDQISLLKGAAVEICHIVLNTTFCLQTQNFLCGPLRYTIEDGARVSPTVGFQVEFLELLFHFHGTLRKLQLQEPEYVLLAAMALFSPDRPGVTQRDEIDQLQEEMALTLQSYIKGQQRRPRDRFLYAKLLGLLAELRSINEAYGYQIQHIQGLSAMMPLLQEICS

`CC(=O)c1ccc2c(c1)[C@H](NC(=O)c1ccc(F)cc1)[C@@H](O)C(C)(C)O2`: the call in experiment [1], in [4], in experiment [5], in [6], in experiment [7] and in experiment [8] was inactive. The call in experiment [9], in experiment [10], in [11], in experiment [12], in [13] and in experiment [14] was inactive. The call in experiment [15], in experiment [16] and in experiment [17] was inactive. The AC50 in experiment [2] was 12.4 µM (active); in experiment [3] it was 1.87 µM (active).
For the compound `COc1ccc(-n2nc(C(F)F)cc2-c2ccc(S(C)=O)cc2)cc1` (configuration not stated), the result in experiment [1], in [3], in experiment [4], in experiment [5], in [6] and in experiment [8] was inactive. Besides, the result in experiment [9], in [10], in experiment [11], in experiment [12], in experiment [13] and in experiment [18] was inactive. Also, the result in experiment [17] was inactive. The figures for the AC50 in experiment [2] and in experiment [7] were 26.6 µM (active) and 126 µM (active), respectively.
As for `CCCC(=O)OCC`, the call in experiment [1], in experiment [2], in [3], in experiment [4], in [5] and in experiment [6] was inactive. Besides, the call in [7], in experiment [8], in experiment [9], in experiment [10], in experiment [11] and in experiment [12] was inactive. The result in [13], in experiment [14], in experiment [18] and in experiment [17] was inactive.
For `CCCN(C1CCN(C(=O)C2CCNCC2)CC1)[C@@H]1CCc2ccc(OC)cc2C1`, the compound was classed as inactive in experiment [1], in experiment [3], in experiment [4], in experiment [5], in experiment [7] and in experiment [8]. Besides, the compound was called inactive in [9], in [11], in experiment [12], in [13], in experiment [19] and in [18]. Moreover, the outcome in experiment [17] was inactive. In addition, the AC50 is 100 µM (active) in experiment [2], 177 µM (active) in experiment [6], 113 µM (active) in [10] and 153 µM (active) in experiment [15].
Regarding `Oc1ccc2c(c1)-c1ccccc1C2`, the AC50 in [1] was 33.5 µM (active); in experiment [3] it was 46.4 µM (active); in experiment [4], 24.7 µM (active); in [5], 54.2 µM (active); in experiment [6] it was 11.9 µM (active); in experiment [9], 37.2 µM (active). Besides, the AC50 was 3.93 µM (active) in experiment [10], 28.8 µM (active) in experiment [13] and 57.7 µM (active) in [15]. Moreover, the call in experiment [2], in experiment [7], in [8], in experiment [11], in [12] and in [16] was inactive. Also, the outcome in experiment [17] was inactive.
`COc1ccc(/C=C/S(=O)(=O)NC(=O)c2ccc(C)cc2Cl)cc1`: the compound was classed as inactive in experiment [1], in experiment [2], in [3], in [4], in [5] and in experiment [6]. The outcome in experiment [7], in experiment [8], in experiment [9], in [10], in experiment [11] and in experiment [12] was inactive. Also, the outcome in experiment [13], in experiment [15], in [18] and in experiment [17] was inactive.
As to `CCn1nc(Cc2ccccc2)cc1C1CCN(C[C@H]2C[C@H](N(C)[C@@H](C(=O)O)C(C)C)C[C@@H]2c2cccc(F)c2)CC1`, the compound was classed as inactive in [1], in experiment [2], in experiment [3], in [4], in [5] and in experiment [6]. Also, the compound was called inactive in experiment [8], in [9], in experiment [11], in experiment [12], in [13] and in experiment [18]. Also, in experiment [16], the result was inactive. Besides, the figures for the AC50 in experiment [7] and in [10] were 26.9 µM (active) and 100 µM (active), respectively.
